Assay outcomes from PubChem BioAssay.
Compounds with a hit are over-represented: about 8.7% of the library has one in this group of screens.
AMA1 RON2 block: disrupts binding of P. falciparum AMA1 to RON2 | AlphaScreen AMA1-biotinylated RON2 peptide binding | Potency, µM (highest dose often 58.2 µM), most hits filed as inhibitors | actives 0.2% (n = 360,000); further: nearly all actives have a fitted effect of over 45% in size
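AMA1 (3D7) with his tag at 25 nM final met compounds first, then biotinylated RON2 peptide at 25 nM; detection used donor plus acceptor beads, 10 µg/mL apiece, read by AlphaScreen after 30 min at room temperature.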
Pf growth 48h: inhibits P. falciparum growth in the first generation, 48 h; P. falciparum luciferase growth in erythrocytes, 48 h; Potency, µM (top dose mostly 28.7 µM), most hits filed as inhibitors; actives 5.9% (n = 310,000)
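Firefly luciferase activity from engineered P. falciparum reports growth; inhibitors lower the luminescent signal. Cultures contained 2% hematocrit erythrocytes at 0.1% final parasitemia.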
Vaccinia Venus: inhibitors of vaccinia virus (Venus reporter); Vaccinia virus Venus reporter expression, fluorescence; Potency, µM (highest dose often 36.5 µM), actives largely listed as inhibitors; actives 0.46% (n = 330,000); calls by dose curve; tested in A549 cells; further: nearly all actives have a fitted effect of over 30% in size
VACV mCherry inh: inhibitors of vaccinia virus infection (mCherry reporter signal). actives 0.63% (n = 310,000). Potency, µM (series often up to 36.5 µM), actives largely listed as inhibitors. Vaccinia virus mCherry reporter infection, fluorescence; calls by dose curve; tested in A549 cells; further: nearly all actives have a fitted effect of over 35% in size
Pf growth 96h: inhibits malaria parasite growth, 96 h; Potency, µM (highest dose often 28.7 µM), most hits filed as inhibitors; P. falciparum luciferase reporter growth, 96 h; AID 504834; actives 6.9% (n = 320,000)
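96 h incubation, 37 C, 5% CO2, of luciferase-reporter P. falciparum-infected RBCs (2% hematocrit, 0.05% parasitemia final) with test compounds; endpoint luminescence.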
Hits are given with their value; . = inactive; ? = inconclusive; / = not tested or not shown; [ ] = dose if it differs, or a comment. Unless noted, the call rests on the fitted dose curve; in most records, active means well fitted curve in the direction sought with a large enough effect; inconclusive means small, poorly fitted or top-dose-only effect, or another doubt; inactive means no such curve, though single readings can be large; an effect the other way counts as inactive or inconclusive.

SMILES	AMA1 RON2 block	Pf growth 48h	Vaccinia Venus	VACV mCherry inh	Pf growth 96h
Cc1c(N=NC2=C(O)CC(C)(C)CC2=O)c(=O)n(-c2ccccc2)n1C	.	.	.	.	2.1µM
CCc1ccc2c(c1)NC(c1ccc(C)cc1)=NC(c1cccs1)=N2	/	/	.	.	/
Cc1cc(OC(C)C(=O)NCc2ccccn2)c2c(C)c(Cc3ccccc3)c(=O)oc2c1 (stereo not given)	.	?	.	.	.
O=[N+]([O-])c1ccc(Cl)c(S(=O)(=O)/N=C(/Sc2ccc(Br)cc2)c2ccccc2)c1	/	/	.	.	/
CCOc1ccc(C(c2c(O)cc(C)n(CCOC)c2=O)N2CCC(C)CC2)cc1 (stereo not given)	/	/	.[7.34 µM]	.[7.34 µM]	/
Cc1ccc(C)c2c(C)ccnc12	/	/	.	.	/
COc1ccc(CN2CC[C@H]3C=CC[C@@H](C(=O)Nc4ccccc4)[C@H]3C2=O)cc1OC	/	/	.	.	/
O=C(N/N=C/C(Br)=C/c1ccccc1)c1cccnc1	.	10.4µM	.	.	10.4µM
O=c1[nH][nH]cc1C=Nc1cc(Cl)ccc1O	.	?	.	.	6.57µM
CCNc1ccc(S(N)(=O)=O)cc1[N+](=O)[O-]	.	.	.	.	12µM
CC(=O)N1CCN(C(=O)c2ccc(C(=O)c3ccccc3)cc2)CC1	.	.	/	/	.
CC(C)(C)c1ccc(C(=O)CCCSC2=C(C#N)C(c3ccco3)C3=C(CCCC3=O)N2)cc1 (stereo not given)	.	6.6µM	/	/	.
CC(C)c1ccccc1NC(=O)CN1C(=O)c2cccc3cccc1c23	/	/	.	.	/
COc1cccc(NS(=O)(=O)c2ccc3c(c2)C2C=CCC2C(c2ccc(C(=O)O)cc2)N3)c1 (stereo not given)	?	.	.	.	.
CCCNC(=O)c1c(NC(=O)c2ccccc2)sc2c1CCC(C(C)(C)C)C2 (stereo not given)	/	/	.	.	/
C=CCn1c(SCC(=O)Nc2sccc2C(N)=O)nc2sc(CC)cc2c1=O	.	?	10µM	/	/
O=C(Nc1ccc2c(c1)OCO2)C1CCCCN1S(=O)(=O)c1ccc(F)cc1 (stereo not given)	.	.	/	/	9.3µM
CCOc1ccccc1N1CCN(C(=O)NC2CCCCC2)CC1	.	.	.	.	1.65µM
CCC(C)n1c(SCC(=O)NC2CCCC2)nc2ccccc2c1=O (stereo not given)	.	12µM	.	.	?
O=S(=O)(c1cc(O)ccc1O)c1cccc2c(S(=O)(=O)c3cc(O)ccc3O)cccc12	8.91µM	10.4µM	.	.	13.1µM
Cc1cccc(C)c1NC(=O)c1nc(SC(C)C)ncc1Cl	/	/	.	.	/
Cc1ccc(Cl)c(NC(=O)Nc2csc3c2CCCC3)c1	/	/	.	.	/
CCOC(=O)C1CCCN(C(=O)/C=C/c2ccc(Cl)cc2)C1 (stereo not given)	.	.	/	/	.
COc1ccc(CCNC(=O)/C=C/c2ccc3ccccc3n2)cc1OC	.	?	?	?	8.28µM
O=C(NNC(=S)NCCc1ccccc1)c1ccc(Br)s1	.	.	.	.	9.3µM
SMILES	AMA1 RON2 block	Pf growth 48h	Vaccinia Venus	VACV mCherry inh	Pf growth 96h
COC(=O)CN1C(=O)COc2ccc(S(=O)(=O)N3CCOCC3)cc21	.	.	.	.	9.28µM
CCC(C)Sc1nc(O)c(Cc2ccccc2)c(=O)[nH]1 (stereo not given)	.	/	/	/	2.62µM
CCCCn1c(-c2cccnc2)n[nH]c1=S	.	.	.	.	2.6µM
CN(C)c1ccc(CNC(=O)C2(C)Cc3c(-c4cccc(C(N)=O)c4)ccnc3O2)cc1 (stereo not given)	.	/	.	.	/
COc1ccc(-c2c(C)oc3c(CN4CCCC(C)C4)c(O)ccc3c2=O)cc1OC (stereo not given)	.	?	.	.	?
CCOC(=O)C1CCN(C(=O)Cn2ncc3c([nH]c4ccc(C)cc43)c2=O)CC1	/	/	.	.	/
COc1cc(C(=O)OCC(=O)NCCCc2ccccc2)ccc1OCC(C)C	.	?	.	.	5.86µM
COc1cc(OC)c(OC)cc1/C=C/c1cc[n+](C)c2ccccc12	/	/	.	.	/
COc1ccccc1C1C2=C(CCCC2=O)N(CC(=O)O)C2=C1C(=O)CCC2	.	.	.	.	?
CC12CN3CC(C)(CN(C1)C3c1cc3ccccc3[nH]1)C2=O (stereo not given)	.	.	.	/	1µM
Cc1ccc(NC(=O)Nc2cccs2)cc1	.	.	.	.	7.38µM
CC(=O)Nc1ccc(OCC(O)Cn2c(C(C)C)nc3ccccc32)cc1 (stereo not given)	.	.	.	.	2.3µM
OCCN(CCO)c1nc(N2CCCCC2)c2nc(N(CCO)CCO)nc(N3CCCCC3)c2n1	.	2.1µM	?	?	3.3µM
COC(=O)C(NC(=O)CNS(=O)(=O)c1ccc(Br)cc1)c1ccccc1 (stereo not given)	.	10µM	.	.	.
O=C(Nc1ccc(C(=O)OC2CCCCC2)cc1)c1ccncc1	.	.	.	.	5.2µM
O=c1c(S(=O)(=O)c2ccccc2)cn(Cc2ccc(F)cc2)c2cc(N3CCOCC3)c(F)cc12	/	/	.	.	/
COc1ccccc1N1CCN(C(=O)CN(c2ccccc2OC)S(=O)(=O)c2ccccc2)CC1	.	?	/	/	1.3µM
CC(=O)c1cccc(Nc2cc(C)nc3c(C)cc(C)cc23)c1	.	9.28µM	.	.	?
O=C(C1CCCN(S(=O)(=O)c2cccc3cccnc23)C1)N1CCN(c2ccccc2F)CC1 (stereo not given)	.	/	/	/	15µM
O=c1ccc2cc3c4c(c2o1)CCCN4CCC3	.	?	.	.	.
O=C(NNC1=Nc2ccccc2SC1)c1cccc([N+](=O)[O-])c1	.	?	.	.	10µM
CN(C)c1ccc(/C=C/c2c(Br)cnc3ccccc23)cc1	/	/	.	.	/
COc1ccc(OCc2nc3c4c(ncn3n2)-c2ccccc2CC42CCCC2)cc1	.	?	.	.	13.1µM
Cc1ccc(OCC(=O)OCc2cc(=O)n3nc(C4CCCCC4)sc3n2)cc1C	/	/	.	.	/
COCC(C)n1c(SCC(=O)NC2CCCCC2)nc2ccccc2c1=O (stereo not given)	.	/	.	.	/
Cc1ccc(S(=O)(=O)N2CCN(c3nc(-c4ccc(C)s4)nc4ccccc34)CC2)cc1	/	/	.	.	/
C=CCn1c(SCCCc2ccccc2)nc2c1c(=O)[nH]c(=O)n2C	.	?	.	.	4.1µM
Fc1cccc(/C=N/Nc2cc(N3CCOCC3)ncn2)c1	.	.	.	.	2.3µM
